Active and inactive are the calls of the source. How the source made its calls: active means hit-call score of the fitted dose curve at least 0.9, where 1 is the maximum; inactive means score below 0.9.
Assay: ATG_EGR_CIS: Attagene CIS-FACTORIAL HepG2 Assay for human Early Growth Response 1 (EGR1) (AID 2282938)
Details: HepG2 Attagene CIS-FACTORIAL EGR reporter mRNA; actives raise or lower the signal
Procedure: ATG_CIS is a cell-based, multiplexed-readout assay that uses HepG2, a human liver cell line, with measurements taken at 24 hours after chemical dosing in a 24-well plate.ATG_EGR_CIS is one of 52 assay component(s) measured or calculated from the ATG_CIS assay. It is designed to make measurements of mRNA induction, a form of inducible reporter, as detected with fluorescence intensity signals by Reverse transcription polymerase chain reaction (RT-PCR) and Capillary electrophoresis technology.Data from the assay component ATG_EGR_CIS was analyzed into 1 assay endpoint. This assay endpoint, ATG_EGR_CIS, was analyzed with bidirectional fitting relative to DMSO as the negative control and baseline of activity. Using a type of inducible reporter, measures of mRNA for gain or loss-of-signal activity can be used to understand the reporter gene at the transcription factor-level as they relate to the gene EGR1. Furthermore, this assay endpoint can be referred to as a primary readout, because this assay has produced multiple assay endpoints where this one serves a reporter gene function. To generalize the intended target to other relatable targets, this assay endpoint is annotated to the dna binding intended target family, where the subfamily is zinc finger.
Human liver HepG2 cells are transiently transfected with multiple reporter transcription units (MRTUs) in 6-well plates using FuGene 6 reagent (Roche; 3 ml FuGene/1 mg DNA). The MRTU constructs are regulated by a cis-regulating element (promoter). […] A major difference between the CIS and TRANS system is that in CIS activities of endogenous TFs are measured, whereas the TRANS assay evaluates changes in activities of exogenous, chimeric NR-Gal4 proteins. […] At the end of 24 hour incubation, total RNA was isolated using TriZol reagent (Invitrogen). The isolated RNA is then reverse-transcribed using oligo(dT) primer and Mo-MLV reverse transcriptase (Invitrogen) with DNAse I (Ambion) treatment for 30 min. The one-tenth of the produced cDNA was amplified by PCR using Taq DNA polymerase (Invitrogen) and two reporter sequence-specific primers. The PCR products were fluorescently labeled by primer extension with 6-arboxyfluorescein (6-FAM) 5'-labeled reporter sequence-specific primer (2 min at 95 C, 20 s at 68 C and 10 min at 72 C) and these products were digested with 5U of HpaI (New England Biolabs) for 2h at 37 C. The fragments were purified using Qiaquick PCR columns (Qiagen), analyzed on an ABI 3130xL genetic analyzer (Applied Biosystems) with peak positions identified by using a set of X-rhodamine (ROX)-labeled MapMarker1000 molecular weight standards (BioVentures). The raw capillary electrophoresis data was processed using Attagraph software (Attagene).

Row | Compound | AC50 | outcome
1 | CCC1(C)C(=O)N(Cl)C(=O)N1Cl (stereo not given) | 34.5 µM (active) | –
2 | C=CCCCCCCCCC=O | – | inactive
3 | CC(C)CCOCc1ccccc1 | – | inactive
4 | CCCCCCCCCC[N+](C)(CCCCCCCCCC)CCC[Si](OC)(OC)OC | 7.33 µM (active) | –
5 | Cn1ccnc1 | – | inactive
6 | O=C1CCCCCCCCCCC1 | – | inactive
7 | CCC(C)c1ccccc1 (stereo not given) | – | inactive
8 | Cc1c(O)cccc1O | – | inactive
9 | O=C1CCCN1C1CCCCC1 | – | inactive
10 | C1CCSC1 | – | inactive
11 | CCCCCCCCC(CO)CCCCCC (stereo not given) | – | inactive
12 | CC(C)COC(=O)CC(C(=O)OCC(C)C)S(=O)(=O)O (stereo not given) | – | inactive
13 | C=C(C)OC(C)=O | – | inactive
14 | C=CC(=O)O[C@H]1C[C@@H]2CC[C@@]1(C)C2(C)C | 100 µM (active) | –
15 | CCCC(CC)c1ccccc1 (stereo not given) | – | inactive
16 | N#Cc1ccc(C(c2ccc(C#N)cc2)n2cncn2)cc1 | – | inactive
17 | CC(C)=CCl | – | inactive
18 | CCOC(=O)C1=NN(c2ccc(Cl)cc2Cl)C(C)(C(=O)OCC)C1 (stereo not given) | – | inactive
19 | CCCCCCCCCCCCCc1ccccc1 | – | inactive
20 | OCCCc1ccccc1 | – | inactive

Row | Compound | AC50 | outcome
21 | CC(C)=CCCC(C)=CC#N | – | inactive
22 | O=C(Oc1ccccc1)c1ccccc1C(=O)Oc1ccccc1 | – | inactive
23 | CC(CCC(=O)O)(c1ccc(O)cc1)c1ccc(O)cc1 | – | inactive
24 | CN(C)c1ccc2nc3ccc(=[N+](C)C)cc-3sc2c1 | – | inactive
25 | CC(C=O)c1ccccc1 (stereo not given) | – | inactive
26 | c1ccc2c(c1)[nH]c1ccccc12 | – | inactive
27 | C=C(C)C1CC=C(C)CC1 (stereo not given) | – | inactive
28 | CCOB(OCC)OCC | – | inactive
29 | C=CC(=O)OCC(C)OCC(C)OCC(C)OC(=O)C=C (stereo not given) | 79.7 µM (active) | –
30 | CCCCC1C(=O)N(c2ccccc2)N(c2ccccc2)C1=O | – | inactive
31 | COc1cc(C)ccc1O | – | inactive
32 | Cc1cc(C)n(CO)n1 | – | inactive
33 | C=Cc1cccc(C)c1 | – | inactive
34 | CC=C(C)C=CC=C(C)C | – | inactive
35 | COc1cc(O)c(C(=O)c2ccccc2)cc1S(=O)(=O)O | – | inactive
36 | CCCC=C(C=O)CC | – | inactive
37 | Nc1ccnc(=O)[nH]1 | – | inactive
38 | CC(C)OC(=O)c1ccccc1 | – | inactive
39 | CCCCC/C=C\C/C=C\CCCCCCCC(=O)O | 72.5 µM (active) | –
40 | C1CNCCN1 | – | inactive
